# According to PubChem BioAssay (NCI):
# Compounds without any hit were thinned out: in the full panel of roughly 79,000, 15% have a hit. A number with no mark means an inactive call. Activity calls are given as the source filed them. No stated cut-off is given here; in the data, active means growth inhibition above about 70%; inactive means the rest.
# Columns and labels:
# [1] = NCI Yeast Anticancer Drug Screen. Data for the rad50 strain (AID 155);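 further: 0% = growth of vehicle-only cultures of the same strain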; details: S. cerevisiae rad50 strain growth inhibition; at 50.0 µM; hits give high values
# Method in brief: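 A DNA repair-deficient yeast mutant serves as the test organism; compound-induced growth inhibition is calculated against vehicle-treated cells.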
# [2] = NCI Yeast Anticancer Drug Screen. Data for the mec2-1 strain (AID 157); details: S. cerevisiae mec2-1 strain, at 50.0 µM, hits give high values
# Method in brief: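 Mutant yeast (mec2-1) grown with compound; growth inhibition relative to vehicle control reported.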
# [3] = NCI Yeast Anticancer Drug Screen. Data for the sgs1 mgt1 strain (AID 161);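 further: 0% = growth of cultures given vehicle only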; details: S. cerevisiae sgs1 mgt1 strain, at 50.0 µM, hits give high values
# Method in brief: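 Yeast cells carrying a defined DNA-repair defect were exposed to test compounds. Growth inhibition was measured relative to vehicle-treated controls.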
# [4] = NCI Yeast Anticancer Drug Screen. Data for the cln2 rad14 strain (AID 165);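 further: 0% = growth equal to vehicle treated cultures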; details: S. cerevisiae cln2 rad14 strain, at 50.0 µM, hits give high values
# Method in brief: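 Readout is yeast growth inhibition versus vehicle-treated controls, using a strain with cln2 and rad14 alterations exposed to compound.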
# [5] = NCI Yeast Anticancer Drug Screen. Data for the bub3 strain (AID 167); details: S. cerevisiae bub3 mutant strain, at 50.0 µM, hits give high values
# Method in brief: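 Inhibition values come from growth of compound-treated mutant yeast normalised to vehicle-treated controls.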
# [6] = NCI Yeast Anticancer Drug Screen. Data for the mlh1 rad18 strain (AID 175); details: S. cerevisiae mlh1 rad18 strain growth inhibition; at 50.0 µM; hits give high values
# Method in brief: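 Genetically defined yeast (DNA repair-deficient) exposed to compounds; growth inhibition determined relative to vehicle.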
SMILES,growth inhibition [1],growth inhibition [2],growth inhibition [3],growth inhibition [4],growth inhibition [5],growth inhibition [6]
O=C(Nc1ccc(C(=O)O)cc1)Nc1cccc(F)c1,14.8%,8.35%,10.2%,14.6%,22.6%,13.8%
CCN(CC)CCOB(c1cccc2ccccc12)c1cccc2ccccc12,39.6%,24.4%,17.1%,26.8%,-3.4%,43.8%
COc1ccc(-c2nc(N3CCCC3)no2)cc1,-0.85%,-4.65%,32.1%,3.85%,31.1%,-20.9%
O=C(O)c1cccc2ccc3cccc(C(=O)O)c3c12,-5.35%,-6.05%,-0.45%,-74.8%,2%,-17.2%
Nc1ccc(C(=O)N/N=C/C=C/c2ccccc2)cc1,0.6%,56.1%,16.6%,-5.8%,30.4%,8.05%
CC(=O)CC(C)(C)NC(=S)Nc1ccc(C)cc1,22.6%,46.1%,15.3%,-10.7%,99.2% (active),42.3%
CC(=O)CC(C)=NCCN=C(C)CC(C)=O.[Cu],86.2% (active),64.2%,75.7% (active),84.4% (active),71.8% (active),82% (active)
CCOc1c(OC)cc(-c2nc3n(n2)C(=O)C(CC)S3)cc1OC (stereo not drawn),-15.6%,-17.4%,-41.3%,-4.85%,-3.65%,-4.2%
CN(C)Cc1cc(C(C)(C)CC(C)(C)C)cc(Br)c1O,33%,21.4%,30.6%,28.8%,39.7%,26.9%
CCCCCCCCCCCCCCCCCCNC1=C(C)C(=O)C(NCCCCCCCCCCCCCCCCCC)=C(OCC)C1=O,2.7%,-2.95%,-0.85%,-10.8%,-1.2%,-9.5%
O=C1NC2C1C1c3ccccc3C2C12CC2 (stereo not drawn),-11.1%,-7.95%,-13.6%,-11.8%,13.1%,-1.85%
COC(=O)C(C)(C)N=CN(C)C,-19.7%,13.1%,-7.8%,15.5%,-27.9%,3.55%
CC(N(N=O)c1cccc(Cl)c1)S(=O)(=O)O (stereo not drawn),7.25%,4.8%,-6.45%,22.6%,5.55%,-0.4%
O=[N+]([O-])c1ccccc1-c1ccccc1CO,-22%,-19.2%,-41.4%,-23.4%,-18.4%,-28.9%
NNC(=O)c1c[nH]c2ccccc2c1=O,3.7%,13.1%,0.85%,-20.6%,5.1%,5.4%
CN(C)C=Nc1ccc([N+](=O)[O-])cc1,-7.7%,-2.65%,-1.25%,-12.8%,-0.6%,-5.3%
Cc1cc(CC(=S)[S-])[n+](C)c(CC(=S)S)c1,12.2%,8.05%,-14.1%,3.75%,-1.55%,19.8%
CC1(C)C2CC(NC(=O)c3ccc([N+](=O)[O-])cc3)C1C2 (stereo not drawn),18.6%,4.6%,-1.5%,-4.9%,3.25%,11.9%
Nc1cc(Br)cc2c1-c1ccc(Br)cc1C2=O,15.1%,-10.6%,1.35%,-54.9%,5.15%,10%

SMILES,growth inhibition [1],growth inhibition [2],growth inhibition [3],growth inhibition [4],growth inhibition [5],growth inhibition [6]
O=C1C=CC(CCCCCn2ccc(=O)[nH]c2=O)C(=O)N1 (stereo not drawn),-8.25%,3.15%,14.7%,13.8%,-6.6%,-0.25%
CC(C)(C)C1=CC(=C2C(=O)C(=O)c3ccccc3C2=O)C=C(C(C)(C)C)C1=O,-3.2%,-22.2%,-12.7%,6.85%,22.4%,-21.5%
CC/C=C/CC(=O)NCc1ccc(O)c(OC)c1,5.45%,-1.15%,-7.95%,48.3%,-2.9%,-16.7%
Cc1c(C)c(Cl)c(C)c(C(Cl)(Cl)Cl)c1C,0.85%,-1.3%,2.05%,12.2%,-0.65%,-6.25%
COc1ccc(N(C)S(=O)(=O)c2ccccc2)cc1,15.1%,-8.9%,-3.65%,10.8%,0.1%,15.8%
OCCOCC#CCOCCO,3.9%,-0.25%,-2.35%,-7.45%,-9.25%,9.3%
COC(=O)C(C)OC(=O)OCC(C)C (stereo not drawn),-11.1%,-1.9%,0.15%,-2.95%,-2.95%,-11.8%
CC(Cc1ccccc1)NC(=O)c1ccncc1 (stereo not drawn),2.5%,7.45%,-5.4%,-39.7%,-0.85%,2%
Oc1cc2c(cc1C(c1ccc(F)cc1)N1CCCC1)OCO2 (stereo not drawn),33.1%,19.5%,39.9%,-15.6%,37.9%,35.1%
CC(NC(=O)C(Cc1ccc(OC(=O)c2ccccc2)cc1)NC(=O)OC(C)(C)C)C(=O)NCC(=O)NC(Cc1ccccc1)NC(=O)OCc1ccccc1 (stereo not drawn),-11.7%,-24.6%,-27.7%,7.35%,-25.4%,-8.95%
CN1CC2=C(NC(=S)NC2c2ccccc2Cl)/C(=C/c2ccccc2Cl)C1 (stereo not drawn),14.7%,13.2%,37.6%,10.6%,61.8%,-5.15%
CC(=O)N(C)CCCCCCN(C)C(C)=O,8.95%,8.05%,10.7%,3.05%,7.2%,9.35%
CC(=O)OCC1OC(n2nc(/C=C/c3ccco3)c(=O)n(-c3ccccc3)c2=S)C(OC(C)=O)C(OC(C)=O)C1OC(C)=O (stereo not drawn),57.5%,14.8%,61%,29.4%,16.4%,56.4%
CC(=O)C1CC[C@@]2(C)C(CC[C@H]3[C@@H]4CCC[C@H]([C@H](C)O)[C@@]4(C)CC[C@@H]32)C1 (stereo partly drawn),-16.9%,0.3%,2.9%,0.4%,-5.5%,-7.5%
CNC(=O)c1ccc(/C=C/c2c[nH]c3ccccc23)[n+](C)c1,-24.9%,-7.9%,-9.05%,-11.2%,-2.65%,-13.3%
COc1ccc(C[C@@H]2Cc3cc(OC)c(OC)cc3CN2C)cc1,27.4%,4.6%,19.6%,5.65%,10.9%,21.4%
N#CC(=O)Nc1ccc(F)cc1,-58.3%,-2.35%,-6.15%,-8%,1.9%,3.2%
CCOC(=O)CN(C=O)C(C)c1ccccc1 (stereo not drawn),13.1%,18.4%,4.4%,3.7%,33.6%,20.9%
CCCCOC(=O)c1ccc(NC(=O)Nc2ccc([N+](=O)[O-])cc2OC)cc1,-24.2%,-11.1%,-17.6%,50.7%,-0.8%,6.05%
